Measured values published in PubChem BioAssay (EPA / NIEHS).
Inconclusive results are not listed. Calls of active or inactive are those of the source. The calls were made as follows: active = hit-call score of the fitted dose curve at least 0.9, where 1 is the maximum; inconclusive = response in the unintended direction; inactive = score below 0.9.

read-out: alkyl and aryl transferase (GSTA2), GSTA2 (gene 2939); experiment: CLD_GSTA2_6hr: CellzDirect (CLD) Gene Expression Assay for alkyl and aryl transferase (GSTA2) at 6 hours (AID 2283666)
Method: CLD_6hr is a cell-based, multiplexed-readout assay that uses hepatocyte, a human liver primary cell, with measurements taken at 6 hours after chemical dosing in a 96-well plate.CLD_GSTA2_6hr is one of 16 assay component(s) measured or calculated from the CLD_6hr assay. It is designed to make measurements of mRNA induction, a form of inducible reporter, as detected with chemiluminescence signals by Quantitative Nuclease Protection Assay (qNPA) technology.Data from the assay component CLD_GSTA2_6hr was analyzed at the endpoint, CLD_GSTA2_6hr, in the positive analysis fitting direction relative to DMSO as the negative control and baseline of activity. Using a type of inducible reporter, gain-of-signal activity can be used to understand changes in the reporter gene as they relate to the gene GSTA2. Furthermore, this assay endpoint can be referred to as a primary readout. To generalize the intended target to other relatable targets, this assay endpoint is annotated to the transferase intended target family, where subfamily is alkyl and aryl transferase.
Human hepatocyte cultures were treated daily for two consecutive days with fresh dosing solutions containing appropriate concentrations of the 320 ToxCast chemicals (chemical identities were blinded to CellzDirect and other ToxCast collaborators), vehicle control (0.2% DMSO), and positive control inducers as summarized in Table 1. Due to the large number of treatment groups and chemicals examined, the ToxCast chemicals were divided into two groups (spanning two independent cultures of hepatocytes from separate donor preparations (Hu778: ToxCast plates 1 and 2; Hu776: ToxCast plates 3 and 4). Each preparation of human hepatocyte cultures was treated with respective vehicle control, medium only control, set of six positive controls/reference chemicals for the five hepatic receptor pathways, and a subset of eight of the ToxCast chemicals (indoxacarb, pyrithiobac-sodium, norflurazon, cyhalofop-butyl, methomyl, thiram, acetochlor, and propiconazole). These replicate data, coupled with internal replicates designed within the blinded ToxCast chemical library, provided additional data to evaluate interindividual differences between hepatocyte preparations and their potential impact on chemical profiles.Cell morphology and integrity were evaluated using phase-contrast microscopy as an indicator of hepatocyte cell health (Tyson & Green, 1987). Cultures for each treatment group (i.e., media, vehicle [0.2% DMSO], positive control inducers [multiple concentrations], and the ToxCast chemicals [multiple concentrations]) were observed and cell morphology was assessed relative to vehicle control cultures at each harvest time point (0, 6, 24, or 48 h). […] Images were evaluated at the conclusion of the study to assess changes in cell integrity and account for the effects of chemical exposure on uncharacteristic changes in concentration-dependent gene expression profiles. The results from these determinations of apparent cytotoxicity were annotated (yes/no) alongside the corresponding qNPA data for reference.At the conclusion of each treatment period, hepatocyte cultures (96-well) were washed with 1 volume of HBSS, lysed by addition of 25 ul ArrayPlate lysis buffer (HTG, Tucson, AZ), and 70 ul/well of Denaturation Oil, denatured by incubation at 95C for 10 min, and frozen at approximately -70C until analysis by nuclease protection assay (qNPA) (Roberts et al., 2007). For qNPA analysis, cell lysates were thawed at 50C for approximately 30 min, qNPA probes were added, and samples were incubated at 95C for 10 min to begin the detection process by denaturing the target RNA, dissociating the duplexes and secondary structure hybridization. At the conclusion of the hybridization period, S1 nuclease reagent was added to each sample to digest all nonprotected nucleotides at 50C for 60-90 min. […]

Structure (SMILES) | outcome
CCC(C)OC(=O)N1CCCCC1CCO (stereo not drawn) | inactive
COC(=O)c1ccccc1S(=O)(=O)NC(=O)Nc1nc(OC(F)F)cc(OC(F)F)n1 | inactive
CCSC(=O)N(CC(C)C)CC(C)C | inactive
CN(C)C(=O)Nc1ccc(Cl)c(Cl)c1 | inactive
COCCO | inactive
CCN(Cc1c(F)cccc1Cl)c1c([N+](=O)[O-])cc(C(F)(F)F)cc1[N+](=O)[O-] | inactive
O=C(Nc1ccc([N+](=O)[O-])cc1Cl)c1cc(Cl)ccc1O | inactive
CC(C)(C)[C@@H](O)[C@@H](Cc1ccc(Cl)cc1)n1cncn1 | inactive
CCCN(CCC)C(=O)SCC | inactive
COC(=O)c1ccc(I)cc1S(=O)(=O)NC(=O)Nc1nc(C)nc(OC)n1 | inactive
COc1nc(C)nc(NC(=O)NS(=O)(=O)c2ccccc2OCCCl)n1 | inactive
CCOC(=O)C(C)Oc1ccc(Oc2cnc3cc(Cl)ccc3n2)cc1 (stereo not drawn) | inactive
c1ccc2[nH]c(-c3cscn3)nc2c1 | inactive
CCC(O)=C1C(=O)CC(C(=O)O)CC1=O (stereo not drawn) | inactive
N#CSCSc1nc2ccccc2s1 | inactive
Cc1nn(C)c(Oc2ccccc2)c1C=NOCc1ccc(C(=O)OC(C)(C)C)cc1 | inactive
CC1(C)C(C=C(Cl)Cl)C1C(=O)OCc1cccc(Oc2ccccc2)c1 (stereo not drawn) | inactive

Structure (SMILES) | outcome
c1ccc(Nc2ccccc2)cc1 | inactive
CSC(=O)c1cccc2nnsc12 | inactive
COC(=O)c1c(Cl)nn(C)c1S(=O)(=O)NC(=O)Nc1nc(OC)cc(OC)n1 | inactive
CC(C)(c1ccc(O)cc1)c1ccc(O)cc1 | inactive
S=C([S-])NCCNC(=S)[S-].[Mn+2] | inactive
COc1c(Cl)ccc(Cl)c1C(=O)O | inactive
CCCCOC(=O)C(C)Oc1ccc(Oc2ccc(C(F)(F)F)cn2)cc1 (stereo not drawn) | inactive
O=C(O)C1(C(=O)Nc2ccc(Cl)cc2Cl)CC1 | inactive
CCNc1nc(N)nc(Cl)n1 | inactive
CCCN(CCC)c1c([N+](=O)[O-])cc(C(F)(F)F)c(N)c1[N+](=O)[O-] | inactive
CCN(CC)C(=O)c1cccc(C)c1 | inactive
CCOC(=O)C(C)Oc1ccc(Oc2nc3ccc(Cl)cc3o2)cc1 (stereo not drawn) | inactive
Oc1ccc(C(c2ccc(O)cc2)C(Cl)(Cl)Cl)cc1 | inactive
CCCCCOC(=O)COc1cc(N2C(=O)C3=C(CCCC3)C2=O)c(F)cc1Cl | inactive
CCCOC(=O)NCCCN(C)C | inactive
C=CCOC(Cn1ccnc1)c1ccc(Cl)cc1Cl (stereo not drawn) | inactive
